KDM5B inhibitor – KDM5B demethylase inhibition | Q9UGL1 | KDM5B demethylase, FDH-coupled NADH fluorescence (FDH is formaldehyde dehydrogenase) | Potency, µM (doses to about 57.7 µM), hits mostly inhibitors | actives 2.6% (n = 220,000) | AID 1347165; also: nearly all actives have a fitted effect of over 70% in size
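Measured: NADH fluorescence change, 30 min, RT. System: KDM5BΔAP 200 nM final, H3K4me3 peptide, α-KG, Fe(II), ascorbate, NAD⁺ plus FDH, pH 7.5 HEPES. Compounds: titrated, 10 min pre-incubation with enzyme.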
SNCA viab count – cell viability loss counter-screen; HEK-293-SNCA-luc viability, GF-AFC fluorescence, 24 h; Potency, µM (highest dose often 57.1 µM), hits mostly cytotoxic; actives 0.12% (n = 150,000); AID 1671193; also: nearly all actives have a fitted effect of over 30% in size
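HEK-293-SNCA-luc cells (1500/well) plated 24 h, then exposed 24 h to a dilution series; GF-AFC added 30 min at 37C, fluorescence 405/540 nm; normalised to medium-only and DMSO wells, Hill fit.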
SNCA expr inhib – reduces expression of the alpha-synuclein gene; HEK-293 SNCA-luciferase knock-in, luminescence, 24 h; Potency, µM (series often up to 57.2 µM), most hits filed as inhibitors; actives 0.17% (n = 140,000); AID 1671194; also: nearly all actives have a fitted effect of over 45% in size
IP6K1 inh – blocks human inositol hexakisphosphate kinase 1; activity change, % (series mostly up to about 58 µM); IP6K1 kinase, ADP-Glo luminescence, 2 h; stronger effect = lower value; Q92551; actives 0.81% (n = 140,000); in the data active = activity change below about -25%
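ADP-Glo luminescence measures ADP made by human IP6K1 during a 2 h RT reaction with ATP/IP6 (mix at 1.3 mM/130 uM); top library doses 57.5 and 19.1 uM final.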
IP6K1 inh cnf – confirmation of human IP6K1 inhibitors; Potency, µM (series often up to 49 µM), hits mostly inhibitors; actives 13% (n = 1,200); recombinant IP6K1 kinase, ADP-Glo luminescence, 2 h; shares compounds with IP6K1 inh; AID 1645852; also: nearly all actives have a fitted effect of over 65% in size
A number is an active result; . = inactive; ? = inconclusive; / = no result given; ! = not active in a repeat; [ ] = remark or other dose. Most compounds without a hit are left out; they make up all but 2.8% or so of the library. Unless noted, calls follow the shape of the dose curve; as a rule, active = well fitted curve in the direction sought with a large enough effect; inconclusive = small, poorly fitted or top-dose-only effect, or another doubt; inactive = no such curve, though single readings can be large; an effect the other way counts as inactive or inconclusive.

SMILES | KDM5B inhibitor | SNCA viab count | SNCA expr inhib | IP6K1 inh | IP6K1 inh cnf
O=C(Cn1cc(S(=O)(=O)Cc2cccc(Cl)c2)c2ccccc21)Nc1ccc(F)c(Cl)c1 | . | . | . | -37 | .
O=C(O)c1cccc(CN2C(=O)/C(=C(\c3ccccc3)c3ccc(Cl)cc3)c3ccccc32)c1 | / | . | / | -26 | 21µM
CSc1ccc(/C=C/c2nc3ccccc3n2S(=O)(=O)c2ccc(F)c(C)c2)cc1 | ? | . | . | -39 | ?
NC(=O)c1cccc(-c2cc(Nc3ccc(OC(F)(F)F)cc3)ncn2)c1 | / | . | . | -25 | ?
CNC(=O)c1cc(-c2ccc(CO)cc2)cc2c1OCCN2Cc1cccnc1 | 28µM | . | . | -26 | .
COc1ccc(N2CCN(CC(O)COc3ccccc3C(C)(C)C)CC2)cc1 (stereo unspecified) | ? | . | ? | -27 | ?
O=C(c1cc(O)c(O)c(O)c1)c1ccc(O)c(O)c1O | / | . | . | -67 | .
O=C(CSc1nc2cc3ccccc3cc2[nH]1)Nc1cccc(C(F)(F)F)c1 | .[11.5 µM] | . | . | -29.9 | .
O=C(NC1CCCCC1)C1CCCN(c2ccnc3ccnn23)C1 (stereo unspecified) | / | . | . | . | /
O=C(Nc1ccc(Cl)cc1)N1CCN(c2ccc3nnc(-c4ccccc4)n3n2)CC1 | ? | ? | . | -30! | ?
O=C(O)CC1(O)C(=O)Nc2cc(Br)ccc21 (stereo unspecified) | . | / | / | / | /
c1cn(-c2ccc(-c3nc(C4CCOC4)no3)cc2)cn1 (stereo unspecified) | . | . | . | -28.0 | .
O=C(CCC1CCN(Cc2ncc[nH]2)CC1)NC1CCN(Cc2ccccc2)C1 (stereo unspecified) | . | . | . | . | /
O=C1NC2(CCN(Cc3ccc(F)cc3)C2)COc2ccccc21 (stereo unspecified) | ? | . | . | . | /
Cc1ccc(CNS(=O)(=O)c2c(C)nc3sc(C)cn3c2=O)cc1 | ? | . | . | -26.7 | .
O=C(NCCC1CCN(C(=O)Nc2cc(F)cc(F)c2)CC1)c1ccccc1 | . | . | . | . | /
COc1ccccc1CNC(=O)c1ccc2c(c1)nc(C)n2-c1cccc(C)c1 | . | . | . | -26 | .
c1cnc2nc(-c3c[nH]c4ncccc34)[nH]c2c1 | ? | . | . | -44! | ?
Cc1ccc(-c2cc3nccc(-c4cc([N+](=O)[O-])ccc4O)n3n2)cc1 | ? | ? | ? | -25.5 | ?
O=C(NCCCn1ccnc1)c1ccc(Cl)cc1 | . | / | / | / | /
Cn1nccc1OCc1cn2c(=O)n(C)cc(-c3ccsc3)c2n1 | ? | . | . | . | /
O=C(NCCc1ccccc1F)C1CN(C2CCCCC2)C(=O)N1 (stereo unspecified) | / | .[12.5 µM] | . | . | /
Cc1cn2nc(C(=O)Nc3ccc(N(C)C)cc3)cc2c(N2CCSCC2)n1 | . | . | . | . | /
O=S(=O)(c1ccc2c(c1)CCN2Cc1ccccc1Br)N1CCOCC1 | . | / | / | / | /
CCC(=O)N1CCc2cc(Br)cc(S(=O)(=O)N(CC)Cc3ccccc3)c21 | . | . | . | -27 | .
SMILES | KDM5B inhibitor | SNCA viab count | SNCA expr inhib | IP6K1 inh | IP6K1 inh cnf
O=C1Nc2nc(-c3c(O)cccc3OCC3CC3)cc([C@@H]3CCCNC3)c2CO1 | / | ? | / | . | .
CCOC(=O)c1ccccc1NC(=O)c1c(-c2ccccc2)noc1C | ? | . | ? | -30.7 | .
CN1CCCC2(C1)CN(Cc1cccnc1)c1ccc(C(=O)NCC3CCCCC3)cc12 (stereo unspecified) | . | . | ? | . | /
COc1ccc2[nH]c(=O)c(CCC(=O)N3CCCC3)cc2c1 | ? | . | . | . | /
Clc1ccccc1-c1nc(-c2ccncc2)no1 | / | . | . | -25.4 | ?
CCc1ccc(-n2c(=O)c3c4c(sc3n(Cc3ccc(F)cc3)c2=O)CCCC4)cc1 | . | . | . | -28.0 | .
O=C(O)c1ccc(-c2ncc3cnc(-c4cccc(F)c4)cn23)cc1 | 35.5µM | . | . | -29.7 | ?
Cc1ccc2c(c1)cc1c(=O)n(Cc3cccc(Cl)c3)nc(C)n12 | . | . | . | -29.9 | .
O=C(CSc1ncc(-c2ccccc2)o1)Nc1ccc(F)cc1F | . | / | / | / | /
Cc1ccc(CNC(=O)c2ccc3c(c2)NC(=O)C(CS(=O)(=O)Cc2cccc(F)c2)N3)cc1 (stereo unspecified) | ? | . | . | -35.3 | .
CCOC(=O)C1CCN(c2c(C(=O)c3ccc(OCC)cc3)cnc3ccc(OC)cc23)CC1 | ? | ? | ? | -33.2 | .
Cc1nc(C(C)(C)C)nc2sc(C(=O)N3CCOCC3)c(C)c12 | . | / | / | / | /
Cc1cc(-n2c(C)nc3ccccc3c2=O)ccc1NC(=O)c1ccc(C)c([N+](=O)[O-])c1 | . | . | . | -25.2 | .
O=C(O)c1cc(O)c(O)c(O)c1 | / | . | . | -28 | .
Cc1ncoc1C(=O)N1CCCCCCNC(=O)[C@@H]2C[C@@H](c3nc(Cc4ccccc4)no3)C[C@@H]21 | ? | . | . | . | /
O=S(=O)(c1ccccc1F)N1CCN(Cc2ncc(-c3ccc(F)cc3)o2)CC1 | . | / | / | / | /
CC1(C)CC(=O)C2=C(C1)N(c1ccc(C(F)(F)F)cc1)C(=O)CC2c1cccs1 (stereo unspecified) | . | / | / | / | /
C[S+](=O)([O-])N1CCC(Cn2ccc3c(N4CCOCC4)nc(-c4cccnc4)cc32)CC1 | ? | . | . | . | /
CCC(=O)N1CCc2cc(Br)cc(S(=O)(=O)CCC(=O)N3CCN(c4ccccc4OC)CC3)c21 | . | . | . | -27 | .
Cc1[nH]c(-c2ccccc2)nc1C(=O)N[C@H](c1cnn(C)c1)C1CC(O)C1 (stereo partly specified) | . | . | . | . | /
